# For some of these results: Potency and affinity values are given separately.
# Assays:
# Design in all cases: scale not given: direction of the effect not stated beside the values
# [1] = molecular target: Protein translocase subunit SecA (Escherichia coli (strain K12)) (UniProt P10408); assay: Assay to Identify E. coli SecA ATPase Inhibitors; type: functional; settings: 30 µM
# [2] = molecular target: T1, Ubiquitin-activating enzyme e1, putative (Leishmania donovani (strain BPK282A1)) (UniProt E9BSI1); assay: Leishmania donovani Ubiquitin Activating Enzyme (LdE1); type: functional; settings: 30 µM
# T1 sequence (whole entry): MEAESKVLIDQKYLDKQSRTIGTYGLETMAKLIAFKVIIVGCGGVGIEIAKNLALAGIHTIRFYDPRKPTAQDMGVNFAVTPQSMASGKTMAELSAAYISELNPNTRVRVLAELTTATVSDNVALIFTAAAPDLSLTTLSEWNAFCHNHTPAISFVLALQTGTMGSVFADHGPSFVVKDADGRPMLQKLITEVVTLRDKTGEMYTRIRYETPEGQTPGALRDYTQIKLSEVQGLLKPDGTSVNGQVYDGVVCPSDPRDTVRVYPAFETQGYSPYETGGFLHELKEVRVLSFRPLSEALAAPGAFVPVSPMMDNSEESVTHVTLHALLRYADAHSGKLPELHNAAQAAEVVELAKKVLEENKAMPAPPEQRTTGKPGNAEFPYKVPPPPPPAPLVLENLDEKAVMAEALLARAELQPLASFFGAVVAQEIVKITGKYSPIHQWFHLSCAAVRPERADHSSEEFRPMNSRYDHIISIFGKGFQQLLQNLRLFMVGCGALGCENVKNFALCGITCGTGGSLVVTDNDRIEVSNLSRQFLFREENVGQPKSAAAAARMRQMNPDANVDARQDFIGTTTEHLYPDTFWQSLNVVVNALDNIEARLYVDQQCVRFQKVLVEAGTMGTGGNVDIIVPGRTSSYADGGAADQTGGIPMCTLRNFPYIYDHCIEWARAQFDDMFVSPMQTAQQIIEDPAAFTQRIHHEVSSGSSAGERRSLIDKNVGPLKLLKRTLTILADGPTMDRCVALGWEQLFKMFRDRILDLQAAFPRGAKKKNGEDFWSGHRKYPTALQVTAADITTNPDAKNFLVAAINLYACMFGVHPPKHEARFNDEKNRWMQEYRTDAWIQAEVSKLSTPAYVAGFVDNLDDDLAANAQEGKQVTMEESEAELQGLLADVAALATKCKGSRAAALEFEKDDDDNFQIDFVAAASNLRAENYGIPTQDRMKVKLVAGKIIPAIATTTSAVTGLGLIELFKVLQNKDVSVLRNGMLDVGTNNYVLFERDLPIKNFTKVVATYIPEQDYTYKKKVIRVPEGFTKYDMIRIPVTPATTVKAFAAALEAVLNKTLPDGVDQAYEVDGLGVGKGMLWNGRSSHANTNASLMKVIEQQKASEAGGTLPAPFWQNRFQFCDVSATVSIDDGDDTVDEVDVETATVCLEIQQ
# [3] = molecular target: AMP-activated protein kinase, AMPK (Homo sapiens) (UniProt P54646+O43741+P54619+Q9UGJ0+Q9Y478+Q13131+Q9UGI9); assay: AMP-dependent Kinase enzyme assay. An in vitro enzyme assay that detects ADP turnover that is directly proportional to AMPK activity. This uses naive AMPK that is activated during the assay with MK-8722; type: functional; settings: 30 µM
# [4] = molecular target: Sialic acid-binding Ig-like lectin 9 (Homo sapiens) (UniProt Q9Y336); assay: Hs-Siglec9 ALPHAscreen SOP 20170721; settings: 10 µM
# [5] = test system: Trypanosoma cruzi; assay: Trypanosoma cruzi phosphomannomutase and mannose-1-phosphate guanylyltransferase assay; type: functional; settings: 10 µM
# [6] = molecular target: T2, Arginase-2, mitochondrial (Homo sapiens) (UniProt P78540); assay: in vitro enzyme assay to detect the production of urea directly proportional to the activity of Arginase II; type: functional; settings: 33.3 µM; further: in the data most compounds retested in dose-response had high values
# T2 sequence (whole entry): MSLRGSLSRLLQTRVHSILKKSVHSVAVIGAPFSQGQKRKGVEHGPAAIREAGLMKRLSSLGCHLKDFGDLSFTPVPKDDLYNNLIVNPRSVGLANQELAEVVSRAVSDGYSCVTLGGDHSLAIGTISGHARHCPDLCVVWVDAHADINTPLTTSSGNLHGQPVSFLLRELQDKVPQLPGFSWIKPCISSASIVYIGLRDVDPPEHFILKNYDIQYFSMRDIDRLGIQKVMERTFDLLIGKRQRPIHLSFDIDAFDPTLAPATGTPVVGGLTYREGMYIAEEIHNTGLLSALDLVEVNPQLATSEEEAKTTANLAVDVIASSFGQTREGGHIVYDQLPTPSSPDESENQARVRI
# [7] = molecular target: T3, Proteasome subunit beta (Trypanosoma cruzi) (UniProt O96673); assay: Trypanosoma cruzi proteasome chymotrypsin-like activity (TcProtChymo) assay.; further: in the data most compounds retested in dose-response had high values; type: functional; settings: 9.37 µM
# T3 sequence (whole entry): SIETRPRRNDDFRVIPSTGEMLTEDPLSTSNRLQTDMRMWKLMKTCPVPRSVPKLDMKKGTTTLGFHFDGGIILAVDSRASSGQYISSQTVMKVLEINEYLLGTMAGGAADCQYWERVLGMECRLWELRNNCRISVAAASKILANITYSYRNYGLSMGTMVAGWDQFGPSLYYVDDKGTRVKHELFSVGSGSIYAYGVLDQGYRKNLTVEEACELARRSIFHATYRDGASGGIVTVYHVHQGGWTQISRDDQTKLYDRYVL
# [8] = organism: Homo sapiens; assay: To identify inhibition of the IFN signalling (Jak-Stat) pathway via expression of an eGFP reporter gene under the control of an IFN-stimulated response element (ISRE) containing MxA promoter.; type: functional; settings: 30 µM
# [9] = molecular target: T4, Tyrosyl-tRNA synthetase, putative (Trypanosoma cruzi (strain CL Brener)) (UniProt Q4DSP6); assay: Trypanosoma cruzi tyrosyl tRNA synthetase (TcYRS) _High Tyrosine SOP; type: functional; settings: 30 µM; further: in the data most compounds retested in dose-response had high values
# T4 sequence (whole entry): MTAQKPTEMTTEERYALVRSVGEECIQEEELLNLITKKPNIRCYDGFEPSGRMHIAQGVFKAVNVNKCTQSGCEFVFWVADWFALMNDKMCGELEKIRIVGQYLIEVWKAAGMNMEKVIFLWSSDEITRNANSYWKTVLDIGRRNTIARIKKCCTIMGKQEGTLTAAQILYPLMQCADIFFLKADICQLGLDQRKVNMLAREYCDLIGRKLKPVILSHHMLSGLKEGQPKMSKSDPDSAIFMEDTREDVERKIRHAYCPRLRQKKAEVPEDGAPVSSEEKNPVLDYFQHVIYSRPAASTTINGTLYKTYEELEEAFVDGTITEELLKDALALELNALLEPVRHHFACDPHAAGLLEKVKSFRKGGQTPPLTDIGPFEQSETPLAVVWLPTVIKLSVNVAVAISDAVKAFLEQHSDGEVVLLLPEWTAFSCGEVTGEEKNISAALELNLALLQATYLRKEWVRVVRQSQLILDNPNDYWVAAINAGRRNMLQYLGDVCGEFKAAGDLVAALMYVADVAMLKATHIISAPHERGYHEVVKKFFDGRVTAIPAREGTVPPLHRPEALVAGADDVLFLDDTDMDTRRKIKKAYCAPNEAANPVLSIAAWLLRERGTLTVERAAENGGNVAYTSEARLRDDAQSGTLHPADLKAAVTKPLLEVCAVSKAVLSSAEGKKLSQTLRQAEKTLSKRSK
# [10] = molecular target: T4, Tyrosyl-tRNA synthetase, putative (Trypanosoma cruzi (strain CL Brener)); assay: Trypanosoma cruzi tyrosyl tRNA synthetase (TcYRS) SOP; type: functional; settings: 30 µM
# [11] = molecular target: Chromo domain-containing protein 1 (Saccharomyces cerevisiae (strain ATCC 204508 / S288c) (Baker's yeast)) (UniProt P32657); assay: ScCHD-1 Enzyme Inhibition Assay; type: functional; settings: 30 µM; further: in the data most compounds retested in dose-response had high values
# Chain of Chromo domain-containing protein 1 (Saccharomyces cerevisiae (strain ATCC 204508 / S288c) (Baker's yeast)) (P32657 whole entry, the tested form may be a part): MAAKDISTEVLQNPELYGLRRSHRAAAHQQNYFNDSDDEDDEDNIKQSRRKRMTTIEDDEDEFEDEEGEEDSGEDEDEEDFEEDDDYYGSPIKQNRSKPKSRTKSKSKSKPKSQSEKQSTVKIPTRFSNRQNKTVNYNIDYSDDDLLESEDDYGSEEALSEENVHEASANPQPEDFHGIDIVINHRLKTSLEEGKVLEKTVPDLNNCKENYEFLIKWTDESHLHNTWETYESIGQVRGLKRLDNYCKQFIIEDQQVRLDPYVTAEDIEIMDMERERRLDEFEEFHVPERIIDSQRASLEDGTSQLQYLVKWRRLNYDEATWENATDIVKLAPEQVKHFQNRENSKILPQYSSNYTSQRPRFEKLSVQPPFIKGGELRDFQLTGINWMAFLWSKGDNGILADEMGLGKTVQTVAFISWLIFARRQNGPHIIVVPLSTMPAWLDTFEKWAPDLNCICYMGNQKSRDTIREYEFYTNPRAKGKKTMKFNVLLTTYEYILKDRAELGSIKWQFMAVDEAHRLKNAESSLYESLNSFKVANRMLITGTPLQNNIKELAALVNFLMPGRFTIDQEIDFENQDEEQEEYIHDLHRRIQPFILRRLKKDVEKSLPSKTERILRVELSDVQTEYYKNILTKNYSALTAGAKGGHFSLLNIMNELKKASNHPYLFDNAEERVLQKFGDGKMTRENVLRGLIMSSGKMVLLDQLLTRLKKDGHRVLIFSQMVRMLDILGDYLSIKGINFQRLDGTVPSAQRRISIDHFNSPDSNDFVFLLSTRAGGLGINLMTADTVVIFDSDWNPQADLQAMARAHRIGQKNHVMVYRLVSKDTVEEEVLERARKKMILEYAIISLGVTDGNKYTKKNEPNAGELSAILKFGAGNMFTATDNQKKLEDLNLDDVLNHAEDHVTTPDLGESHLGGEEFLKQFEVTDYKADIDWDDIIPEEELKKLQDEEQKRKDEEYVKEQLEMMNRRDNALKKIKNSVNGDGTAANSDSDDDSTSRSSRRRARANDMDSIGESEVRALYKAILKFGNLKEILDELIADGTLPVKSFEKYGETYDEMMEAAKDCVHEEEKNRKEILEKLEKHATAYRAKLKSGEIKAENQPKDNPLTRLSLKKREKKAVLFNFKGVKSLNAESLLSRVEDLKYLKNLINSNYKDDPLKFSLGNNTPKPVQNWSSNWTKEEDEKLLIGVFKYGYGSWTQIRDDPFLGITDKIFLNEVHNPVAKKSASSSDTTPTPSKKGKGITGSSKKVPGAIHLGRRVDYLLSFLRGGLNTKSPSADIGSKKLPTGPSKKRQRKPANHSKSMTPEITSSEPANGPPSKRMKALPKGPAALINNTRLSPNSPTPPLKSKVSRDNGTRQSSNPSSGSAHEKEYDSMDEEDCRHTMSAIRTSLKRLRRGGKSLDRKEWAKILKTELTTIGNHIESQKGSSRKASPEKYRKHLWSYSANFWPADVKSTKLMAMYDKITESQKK
# Chain of Sialic acid-binding Ig-like lectin 9 (Homo sapiens) (Q9Y336 whole entry): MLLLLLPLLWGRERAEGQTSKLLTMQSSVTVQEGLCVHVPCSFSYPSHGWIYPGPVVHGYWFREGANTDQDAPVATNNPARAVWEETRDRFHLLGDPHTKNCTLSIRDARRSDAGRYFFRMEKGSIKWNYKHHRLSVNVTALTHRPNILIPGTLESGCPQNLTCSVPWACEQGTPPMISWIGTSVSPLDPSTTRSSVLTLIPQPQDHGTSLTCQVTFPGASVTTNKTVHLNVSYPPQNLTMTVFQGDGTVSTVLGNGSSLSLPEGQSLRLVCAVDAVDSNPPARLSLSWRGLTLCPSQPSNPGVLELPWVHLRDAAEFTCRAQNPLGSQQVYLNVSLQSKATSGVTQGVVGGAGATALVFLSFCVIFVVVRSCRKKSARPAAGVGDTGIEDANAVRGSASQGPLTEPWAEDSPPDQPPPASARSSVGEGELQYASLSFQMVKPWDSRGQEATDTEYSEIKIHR
# Chain of Protein translocase subunit SecA (Escherichia coli (strain K12)) (P10408 whole entry): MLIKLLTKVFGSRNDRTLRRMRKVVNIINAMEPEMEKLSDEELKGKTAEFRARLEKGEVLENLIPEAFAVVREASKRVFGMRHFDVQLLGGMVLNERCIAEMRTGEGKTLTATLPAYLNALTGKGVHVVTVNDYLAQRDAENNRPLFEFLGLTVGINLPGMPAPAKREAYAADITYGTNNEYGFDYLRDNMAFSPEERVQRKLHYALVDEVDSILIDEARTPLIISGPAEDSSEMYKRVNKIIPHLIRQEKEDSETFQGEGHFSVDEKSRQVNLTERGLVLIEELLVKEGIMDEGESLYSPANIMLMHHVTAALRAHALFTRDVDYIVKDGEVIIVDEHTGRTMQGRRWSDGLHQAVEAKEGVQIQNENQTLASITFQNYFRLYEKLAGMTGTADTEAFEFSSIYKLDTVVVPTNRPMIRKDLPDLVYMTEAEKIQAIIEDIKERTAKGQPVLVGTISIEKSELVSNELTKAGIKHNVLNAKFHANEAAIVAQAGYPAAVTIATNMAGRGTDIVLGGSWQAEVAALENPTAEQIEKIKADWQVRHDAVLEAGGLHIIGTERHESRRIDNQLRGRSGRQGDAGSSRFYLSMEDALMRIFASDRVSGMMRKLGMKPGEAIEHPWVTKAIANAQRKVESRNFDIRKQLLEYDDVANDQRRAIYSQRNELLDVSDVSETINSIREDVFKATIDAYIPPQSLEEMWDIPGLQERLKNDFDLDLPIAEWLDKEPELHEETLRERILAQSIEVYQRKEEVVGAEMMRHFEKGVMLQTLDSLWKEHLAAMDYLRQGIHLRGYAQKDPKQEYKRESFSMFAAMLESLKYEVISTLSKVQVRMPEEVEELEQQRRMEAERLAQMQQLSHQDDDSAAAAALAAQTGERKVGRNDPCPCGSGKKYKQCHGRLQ
structure (smiles),measurement,setting,value
O=S(=O)(c1cccnc1)N1CCN(CCn2ccnc2)CC1,Percent Effect,[1],-4.58%
same,Percent Effect,[2],5.48%
same,Percent Effect,[3],-1.26%
same,Percent Effect,[4],0.536%
same,Percent Effect,[5],-8.81%
same,Percent Effect,[6],-0.455%
same,Percent Effect,[7],11.7%
same,Percent Effect,[8],-0.863%
same,Percent Effect,[9],5.38%
same,Percent Effect,[10],12.5%
same,Percent Effect,[11],-5.5%
COc1cccc(N2CCN(CCC(=O)NC3CCCC3)CC2)c1,Percent Effect,[1],-4.61%
same,Percent Effect,[2],7.89%
same,Percent Effect,[3],6.03%
same,Percent Effect,[4],5.22%
same,Percent Effect,[5],-0.292%
same,Percent Effect,[6],-22.5%
same,Percent Effect,[7],16.6%
same,Percent Effect,[8],4.41%
same,Percent Effect,[9],9.57%
same,Percent Effect,[10],13%
same,Percent Effect,[11],-4.62%
CC(=O)N1CCCN(C(=O)c2cnc3n[nH]c(C)c3c2)CC1,Percent Effect,[1],-1.9%
same,Percent Effect,[2],15.8%
same,Percent Effect,[3],-3.49%
same,Percent Effect,[4],5.52%
same,Percent Effect,[5],3.08%
same,Percent Effect,[6],3.96%
same,Percent Effect,[7],2.45%
same,Percent Effect,[8],-3.15%
same,Percent Effect,[9],9.36%
same,Percent Effect,[10],23.5%
same,Percent Effect,[11],-9.47%
O=C(CC1CC1)N1CC[C@H]2[C@@H]1CCC(=O)N2c1cccnc1,Percent Effect,[1],3.01%
same,Percent Effect,[2],10.8%
same,Percent Effect,[3],7.09%
same,Percent Effect,[4],-6.56%
same,Percent Effect,[5],-4.79%
same,Percent Effect,[6],4.14%
same,Percent Effect,[7],22.9%
same,Percent Effect,[8],2.55%
same,Percent Effect,[9],1.08%
same,Percent Effect,[10],12.8%
same,Percent Effect,[11],-1.6%
COc1ccc(CNCC2CC2)cc1F,Percent Effect,[1],-3.45%
same,Percent Effect,[2],0%
same,Percent Effect,[3],3.06%
same,Percent Effect,[4],6.66%
same,Percent Effect,[5],1.56%
same,Percent Effect,[6],-1.67%
same,Percent Effect,[7],3.47%
same,Percent Effect,[8],-5.14%
same,Percent Effect,[9],4.95%
same,Percent Effect,[10],3.66%
same,Percent Effect,[11],-2.56%
CCc1nnc(Nc2cccc(C3CCN(CCO)CC3)n2)s1,Percent Effect,[1],-7.83%
same,Percent Effect,[2],12.2%
same,Percent Effect,[3],0.559%
same,Percent Effect,[4],1.33%
same,Percent Effect,[5],1.58%
same,Percent Effect,[6],-2.55%
same,Percent Effect,[7],14%
same,Percent Effect,[8],24%
same,Percent Effect,[9],2.15%
same,Percent Effect,[10],11.7%
same,Percent Effect,[11],-26.9%
CCOc1ncccc1CNC(=O)N1CCCC1c1cc(C)no1 (stereo unspecified),Percent Effect,[1],-3.76%
same,Percent Effect,[2],8%
same,Percent Effect,[3],-5.83%
same,Percent Effect,[4],0.983%
same,Percent Effect,[5],-1.66%
same,Percent Effect,[6],0.521%
same,Percent Effect,[7],12%
same,Percent Effect,[8],14.2%
same,Percent Effect,[9],8.2%
same,Percent Effect,[10],16.1%
same,Percent Effect,[11],-6.86%
CCc1nc(C2CCCN(C(=O)c3cccc4c3ccn4C)C2)no1 (stereo unspecified),Percent Effect,[1],-2.43%
same,Percent Effect,[2],-5.41%
same,Percent Effect,[3],1.08%
same,Percent Effect,[4],3.25%
same,Percent Effect,[5],5.29%
same,Percent Effect,[6],-6.47%
same,Percent Effect,[7],5.92%
same,Percent Effect,[8],17.1%
same,Percent Effect,[9],3.96%
same,Percent Effect,[10],3.66%
same,Percent Effect,[11],-0.759%
CCN(CCn1cccn1)Cc1nc(-c2cccs2)oc1C,Percent Effect,[1],-3.57%
same,Percent Effect,[2],-1.39%
same,Percent Effect,[3],40.3%
same,Percent Effect,[4],-4.42%
same,Percent Effect,[5],0.486%
same,Percent Effect,[6],0.442%
same,Percent Effect,[7],2.63%
same,Percent Effect,[8],0.654%
same,Percent Effect,[9],4.21%
same,Percent Effect,[10],2.56%
same,Percent Effect,[11],0.676%
COc1ccc(-c2noc(CN3CCc4cncnc4C3)n2)cc1,Percent Effect,[1],-3.37%
same,Percent Effect,[2],-15.8%
same,Percent Effect,[3],-14.9%
same,Percent Effect,[4],2.94%
same,Percent Effect,[5],7.52%
same,Percent Effect,[6],0%
same,Percent Effect,[7],18.6%
same,Percent Effect,[8],8.69%
same,Percent Effect,[9],8.33%
same,Percent Effect,[10],9.76%
same,Percent Effect,[11],25%
O=C(CCc1nc2cccnc2[nH]1)NCc1cccnc1,Percent Effect,[1],-3.19%
same,Percent Effect,[2],25.3%
same,Percent Effect,[3],-5.37%
same,Percent Effect,[4],0.97%
same,Percent Effect,[5],3.34%
same,Percent Effect,[6],-0.88%
same,Percent Effect,[7],15.5%
same,Percent Effect,[8],9.81%
same,Percent Effect,[9],8.47%
same,Percent Effect,[10],15.4%
same,Percent Effect,[11],-10.2%
